High-throughput results deposited in PubChem by Broad Institute.
aSyn UTR act = Activators via SNCA 5'UTR binding, MLPCN | activity score, % (tested at 7.5 µM), hits read low | actives 7.1% (n = 300,000) | alpha-synuclein 5'UTR reporter, activators screen; in the data active = activity score below about -60%
Starred values were filed as active, the others as inactive. These entries were drawn from the full list.

SMILES	aSyn UTR act
N/C(=N\OC(=O)Cc1ccccc1)c1ccc(Br)cc1	-80*
O=C(CSc1ccccc1)Nc1ccc(N2CCOCC2)cc1	-116*
CCC(C)NC(=O)Cc1c(C)c2cc3c(cc2oc1=O)OC(C)(C)CC3 (stereo not drawn)	-118*
CC(=O)NNc1ncnc2c1cnn2-c1ccc(C)c(Cl)c1	-69*
CC(=O)N(C)c1ccc(N=Nc2c(C)[nH]n(C(N)=S)c2=O)cc1	-112*
CCc1sc(C(=O)Nc2cccnc2)cc1Br	-110*
O=C(Nc1ccc2c(c1)OCO2)C1CCN(S(=O)(=O)c2cccs2)CC1	-64*
CC(C)Cc1nnc(NC(=O)c2cc3c(s2)CCC3)s1	-207*
Fc1ccc(-c2csc(N3CCOCC3)n2)cc1	-129*
CC(=O)N(C)C1=C(N2CCOCC2)C(=O)c2ccccc2C1=O	76
O=C(NNC(=O)c1cccnc1SCc1cccc([N+](=O)[O-])c1)c1ccccn1	103
O=C(Nc1ccc(-c2ccc([N+](=O)[O-])cc2)cc1)c1ccccc1F	-69*
CCCCC1(C)Nc2ccccc2-c2nc3ccccc3n21 (stereo not drawn)	-146*
O=c1oc2cc(OCc3c(F)cccc3Cl)ccc2cc1-c1ccccn1	-107*
Cc1[nH]n(C(N)=S)c(=O)c1N=Nc1ccc2ccccc2c1	-147*
C=CCOn1c(=O)c(-c2cc3ccccc3o2)[n+]([O-])c2ccccc21	-144*
COc1ccc(-c2cc3ccccc3s2)cc1[C@H]1[C@H]2C=CC[C@@H](C)[C@@H]2C(=O)N1Cc1ccccc1	-107*
Cc1cc(C(=O)Nc2ccncc2)ccc1[N+](=O)[O-]	-65*
O=C(Nc1nc(-c2ccccc2)cs1)c1ccco1	-98*
O=C1c2ccccc2C(=O)N1CCc1c[nH]c2ccccc12	-172*
CCOc1ccc2nc(SCc3ccccc3C#N)sc2c1	-220*
O=C(C1COc2ccccc2O1)N1CCc2ccccc21 (stereo not drawn)	-106*
O=C(CSc1ccc(-c2ccco2)nn1)c1ccccc1	-88*
COc1ccc(/C=C2/SC(=S)N(CC(=O)O)C2=O)cc1OCc1ccc(Cl)cc1	-132*
COc1ccc(NC(=O)CCCc2ccccc2)cc1OC	-136*
SMILES	aSyn UTR act
C=CCn1cc(/C=N/Nc2nc3ccccc3[nH]2)c2ccccc21	-195*
O=C(Nc1ccc2nc3n(c(=O)c2c1)CCCCC3)c1ccccc1[N+](=O)[O-]	-87*
COC(=O)c1[nH]c2ccc(F)cc2c1NS(=O)(=O)c1ccc(OC)cc1	100
Cc1nc(SCCC(=O)O)c2cc(-c3ccccc3)sc2n1	67
CC(C)NC(=O)c1cc(-c2cccs2)on1	-127*
O=C(CCC1CCCC1)Nc1ccc(C(=O)NCc2cccnc2)cc1	72
CN(C)CCCN(C(=O)c1sc2ccccc2c1Cl)c1nc2ccc(F)cc2s1	-99*
CCCc1cc(=O)n2[nH]c(-c3ccc(Cl)cc3)cc2n1	-141*
O=C(NCCc1ccc(Cl)cc1)c1ccc2nccnc2c1	-109*
CCCCN1C=CC(=C2C(=O)c3ccccc3C2=O)C=C1	98
COc1ccc(-c2c(C)c3ccc(O)cc3oc2=O)cc1	-97*
Cc1ccc(-c2nc3ccccc3n2C)o1	-155*
CC1CC1C(=O)OCc1cc(=O)n2cc(Br)ccc2n1 (stereo not drawn)	-148*
Cc1ccc(C(=O)NCCC(=O)N2CCCC2)cc1	-146*
CCCC1CCC(c2ccc(OCC)cc2)=CC1=O (stereo not drawn)	-216*
Cc1nnsc1C(=O)N/N=C/c1ccc2ccccc2c1O	120
Cc1nnc(NC(=O)c2ccc(Br)cc2)s1	-96*
c1ccn2cc(CSc3nnc4ccccn34)nc2c1	-90*
Cn1cccc1C(=O)C(=O)Nc1ccccc1C(F)(F)F	-130*
O=C(Nc1ccncc1)c1sc2ccccc2c1Cl	-97*
COc1cccc(C(=O)Nc2ccc(NC(=O)c3ccco3)nc2)c1	-162*
CC(C)(C)C(=O)NC(=S)NNC(=O)c1sc2ccccc2c1Cl	89
Cc1cc(C)c(C)c(N=Nc2nc3ccccc3n2C)c1C	-75*
O=[N+]([O-])c1ccccc1/C=N/N1CCN(c2ccccn2)CC1	-79*
Cc1ccc2cc(CCNC(=O)c3ccco3)c(=O)[nH]c2c1	-143*
SMILES	aSyn UTR act
O=C(Cn1cnc2c(cnn2-c2ccc(F)cc2)c1=O)NCc1ccco1	-78*
Nc1nc2ccccc2cc1-c1cccs1	-121*
O=C(Nc1ccc(Cl)cc1)c1ccc2nsnc2c1	-202*
c1ccc(-c2cn3nc4c(nc3n2)CCCC4)cc1	109
Cc1ccc(-c2noc(CCCc3ccccc3)n2)cc1	-77*
COc1ccccc1-c1cnn2c(NCc3ccccc3)cc(C)nc12	-75*
CC(=O)Nc1nc(-c2ccc3c(c2)CCN3C(=O)C2CC2)c(C)s1	-255*
COC(=O)c1cccc(NC(=O)Nc2ccc(Cl)cc2Cl)c1	-103*
Cc1ccc(Nc2nc(N)nc(CSC(=S)N3CCOCC3)n2)cc1	-127*
Cn1ncc(Oc2ccc([N+](=O)[O-])cc2)c(Cl)c1=O	-66*
COc1cccc(NC(=S)NC(=O)/C=C/c2ccco2)c1	-114*
N#C/C(=C\c1cccs1)c1nc2ccccc2[nH]1	-256*
Cc1ccc(/C=N/N2CCOCC2)s1	-101*
Cc1ccc(-c2cc3nc(-c4ccccc4)cc(N)n3n2)cc1	-236*
O=C(COC(=O)C1CC1)c1c[nH]c2ccccc12	-177*
Cc1cccc(NC(=O)Nc2ccc(C)c(C)c2)n1	-120*
O=C1C(Cl)=C(Nc2ccccc2)C(=O)c2ccccc21	-190*
CCOC(=O)c1c(NC(=O)/C=C/c2ccc(C)o2)sc(C)c1C	-108*
COc1cc(Cl)ccc1OCc1cc(C(=O)N2C[C@H]3CC[C@H]2C3)no1	-130*
CCCN(CCC)c1ncnc2c1cnn2-c1ccc(OC)cc1	-77*
COc1ccc(OCc2cc(C(=O)N(C)CC3CCCCO3)no2)c(Cl)c1 (stereo not drawn)	-71*
c1cncc(Nc2nc(-c3cccs3)cs2)c1	-218*
COc1ccc(NS(=O)(=O)c2ccc(N3CCCC3)c(NC(=S)Nc3cccc(C)c3C)c2)cc1	-132*
COc1nc(-c2ccccc2)cc(-c2ccc3c(c2)OCO3)c1C#N	64
CCNc1nnc(-c2ccc(C)cc2)o1	-80*
SMILES	aSyn UTR act
CC(C)(C)c1ccc(-c2nnc(N)o2)cc1	-154*
CC(Cc1cccs1)NC(=O)c1cccs1 (stereo not drawn)	-80*
O=C(NC(=S)Nc1ccccn1)c1ccc([N+](=O)[O-])cc1	-119*
CC(C)c1ccc(/C=C2\SC(=O)N(CC(=O)NC3CCS(=O)(=O)C3)C2=O)cc1 (stereo not drawn)	-90*
CCN(CC)CCCNC(=S)N1CCN(c2nc(-c3ccc(F)cc3)cs2)CC1	133
Cc1nc(NC(=O)C(C)Oc2cccc(Cl)c2)sc1C(=O)N(C)C (stereo not drawn)	-65*
CC(=O)C(C)Oc1ccc2c3c(c(=O)oc2c1)CCCCC3 (stereo not drawn)	-109*
O=C(NCc1cccs1)c1ccc(N2CCCCC2)nc1	-131*
CCC(=O)Nc1cccc(-c2ccc(N3CCN(C)CC3)nn2)c1	-73*
CSCC(=O)N1CCC(n2nccc2NC(=O)c2ccc3c(c2)OCO3)CC1	-110*
Cc1cc(C(=O)Nc2ccc3c(c2)OCCO3)co1	-113*
